# Source: PubChem BioAssay
# RE007 growth inh – qHTS Assay for Inhibitors of the HIV-1 protein Vpr; 360,000 compounds, 0.21% hits; Potency, µM (doses to about 92.2 µM), inactives show at the highest dose activity change, negative = less growth, actives largely listed as inhibitors; S. pombe RE007 Vpr strain, BacTiter-Glo ATP luminescence, 24 h; active = well fitted falling curve with a large enough effect; inconclusive = small, poorly fitted or top-dose-only effect; inactive = no such curve, though single readings can be large or run the other way; also: potency is read from the fitted curve at half-maximal effect; % is scaled to controls: 0 for no effect and ±100 for the full control effect; nearly all actives have a fitted effect of over 50% in size
#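 Fission yeast RE007 carrying one integrated HIV-1 vpr copy, seeded at OD 0.01 in PMG+AL medium with 23 nL pinned compound. Grown 24 h at 30 degrees; viability read by BacTiter-Glo luminescence after 5 min.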
# LmPK inhibitor – qHTS Assay for Inhibitors of Leishmania Mexicana Pyruvate Kinase (LmPK) | Q27686 | purified LmPK, Kinase-Glo ATP luminescence, 1 h | Potency, µM (highest dose often 57.5 µM), for inactives: top-dose activity change, negative = inhibition, hits mostly inhibitors | 290,000 compounds, 0.37% hits; also: potency is read from the fitted curve at half-maximal effect; % is scaled to controls: 0 for no effect and ±100 for the full control effect
#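 0.1 nM LmPK, 0.5 mM PEP, 0.1 mM ADP; 50 mM imidazole pH 7.2, 7 mM MgCl2, 50 mM KCl; 1 h RT. Kinase-Glo luminescence readout, normalized to no-enzyme (full inhibition) and uninhibited wells.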
# Giardia FBPA inh – qHTS Assay for Inhibitors of Fructose-1,6-bisphosphate Aldolase from Giardia Lamblia; A8B2U2; purified Giardia FBPA; Potency, µM (top dose mostly 59.6 µM), for the others: at the highest dose activity, negative = inhibition, actives largely listed as inhibitors; 290,000 compounds, 0.71% hits; AID 2451, 2010; also: potency is read from the fitted curve at half-maximal effect; % is scaled to controls: 0 for no effect and ±100 for the full control effect; nearly all actives have a fitted effect of over 55% in size
# Target sequence (A8B2U2 whole entry, looked up): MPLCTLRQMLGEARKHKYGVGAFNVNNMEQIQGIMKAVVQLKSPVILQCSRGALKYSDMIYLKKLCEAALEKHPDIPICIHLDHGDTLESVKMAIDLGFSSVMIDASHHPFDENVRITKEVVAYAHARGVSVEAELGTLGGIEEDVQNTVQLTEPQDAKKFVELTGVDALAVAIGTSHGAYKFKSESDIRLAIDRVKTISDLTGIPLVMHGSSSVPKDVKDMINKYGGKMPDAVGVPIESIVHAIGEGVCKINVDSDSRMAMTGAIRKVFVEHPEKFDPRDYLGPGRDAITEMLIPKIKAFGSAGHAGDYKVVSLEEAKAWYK
#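 Giardia FBPA (40 nM reagent) was preincubated 10 min at RT with compound (up to 57.5 uM final), then substrate plus GAPDH/TPI/NAD/arsenate coupling system with diaphorase/resazurin was added; resorufin fluorescence (525/598 nm) was read after 20 min.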
# Tb PYK inh – qHTS of Trypanosoma Brucei Inhibitors. AID 624173, 2012. 410,000 compounds, 0.12% hits. pyruvate kinase (Trypanosoma brucei), Q57TT1. Potency, µM (series often up to 76.8 µM), without a hit: top-dose activity, negative = inhibition, actives largely listed as inhibitors. TbPYK enzyme, Kinase-Glo Plus ATP luminescence, 45 min; also: potency is read from the fitted curve at half-maximal effect; % is scaled to controls: 0 for no effect and ±100 for the full control effect; nearly all actives have a fitted effect of over 50% in size
#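 ADP (130 uM final) triggers the TbPYK reaction after compound addition; incubation is 45 min at room temperature. Kinase-Glo Plus is then added and luminescence imaged. Normalized data are fitted to concentration-effect curves.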
# Cycloheximide cs – Cycloheximide Counterscreen for Small Molecule Inhibitors of Shiga Toxin; max response, %; 300,000 compounds, 12% hits; AID 2314, 2010; cell reporter, cycloheximide protein synthesis inhibition counterscreen; in the data active = max response mostly above about 13%, no sharp cut-off; inactive = mostly below about 14%; also: read at 38.3 µM for the half of the compounds with a filed dose; 0% is about no effect
# Shiga inhibitor – A qHTS for Small Molecule Inhibitors of Shiga Toxin | Vero cells, Shiga toxin protein synthesis inhibition reporter | inhibition, % at 38.7 µM | 290,000 compounds, 9.2% hits; in the data active = inhibition mostly above about 28%, no sharp cut-off; inactive = mostly below about 43%; also: 0% is about no effect
# The depositor's hits bear a star; ? = inconclusive; . = no result shown; + = active, no number. Only a selection was taken, and hits are over-represented in it overall. Unless noted, calls follow the shape of the dose curve; as a rule, active = well fitted curve in the direction sought with a large enough effect; inconclusive = small, poorly fitted or top-dose-only effect, or another doubt; inactive = no such curve, though single readings can be large; an effect the other way counts as inactive or inconclusive.
SMILES,RE007 growth inh,LmPK inhibitor,Giardia FBPA inh,Tb PYK inh,Cycloheximide cs,Shiga inhibitor
Cc1cccnc1NC(=O)CNC(=O)c1sc2ccccc2c1Cl,-2.3%,.,.,-12.5%,.,.
COc1cc(-c2nnn(Cc3ccccc3C)n2)cc(OC)c1OC,-1.7%,-3.1%,3.7%,-10.7%,-1.2,-2.0
Cc1noc(C)c1C(=O)OC(C)C(=O)c1ccc(C(C)(C)C)cc1 (configuration not stated),2.6%,.,.,-1.6%,.,.
O=C(CN(Cc1cccs1)C(=O)CNS(=O)(=O)c1ccccc1)NC1CCCC1,3.5%,-2.0%,-0.5%,-4.4%,-8.7,-13.2
CCc1ccc(-c2nn(Cc3ccccc3)cc2C=O)cc1,-5.1%,0.5%,-0.5%,1.3%,50.0*,90.3*
CCC1=C[C@@H]2CN(C1)Cc1c([nH]c3ccccc13)[C@@](C(=O)OC)(c1cc3c(cc1OC)N(C)[C@@H]1[C@@](O)(C(=O)OC)[C@H](OC(C)=O)[C@]4(CC)C=CCN5CC[C@]31[C@@H]54)C2,.,.,.,-13.4%,.,.
COc1ccc(C(=O)NC(=S)NCCc2ccccc2)cc1,9.8%,-3.3%,-4.2%,-11.6%,-1.0,22.0
COCc1ccc(C(=O)NC2CCCc3c2cnn3-c2cc(C)cc(C)c2)s1 (configuration not stated),8.0%,-6.3%,-6.0%,20.7%,12.3,26.8*
Cc1cccc(N2CCN(C(=O)CCc3nc4ccccc4c(=O)[nH]3)CC2)c1C,4.7%,.,.,13.4%,.,.
Cc1ccc(/C=C/C(=O)NC(=S)Nc2ccccc2C(=O)NC2CCCCC2)cc1,2.3%,-0.2%,2.8%,2.3%,-0.9,-5.8
CCCCN(CCCC)c1nc(-c2ccccc2)nc2ccccc12,.,.,.,-1.2%,.,.
Cc1cc(-c2nc3cccnc3s2)ccc1NS(=O)(=O)c1cccs1,6.6%,-16.4%,15.9%,-1.5%,47.8*,137.8*
COCCn1c(=O)c(-c2cccs2)nc2cnc(Oc3ccccc3)nc21,.,.,-19.7%,.,.,.
CCOc1ccc(NC(=S)Nc2ccc(OCc3ccccc3)cc2)cc1,-10.8%,6.5%,1.3%,-0.8%,11.2*,4.1
COC(=O)C1=C(C)N(C)C(C)=C(C(=O)OC)C1c1ccsc1,-2.0%,2.1%,0.3%,-3.0%,-3.1,-16.0
Cc1cnc(C(=O)Nc2nc(-c3ccccc3)cs2)cn1,-5.1%,3.4%,-0.2%,-6.4%,-1.6,4.1
O=C(O)c1cc(O)c2c(c1)[C@H]([C@H]1c3cc(C(=O)O)cc(O)c3C(=O)c3c(O[C@@H]4OC(CO)C(O)C(O)C4O)cccc31)c1cccc(O[C@@H]3OC(CO)C(O)C(O)C3O)c1C2=O (some centres not stated),.,.,17.7µM*,-9.4%,.,.
CCCOc1ccc(C(=O)Nc2ccc3c(c2)OCCO3)cc1,43.9%,-0.3%,-5.4%,11.8%,36.4*,72.8*
O=C(NCCCc1ccc(F)cc1)C1CCC(=O)N(CCCN2CCCC2=O)C1 (configuration not stated),-14.8%,-4.8%,5.9%,1.0%,-4.3,-2.0
Cc1ccc(F)cc1NC(=O)CCC(=O)c1cccs1,-5.4%,1.8%,5.1%,1.1%,-0.5,-2.9
Cc1cccc(S(=O)(=O)NC(=O)C2(C)CCN2C(=O)CCC2CCCC2)c1 (configuration not stated),5.7%,.,.,-0.6%,.,.
CCCNC(=O)N1CCC(n2nccc2NC(=O)CCOc2ccccc2)CC1,33.5%,-8.3%,.,4.4%,-0.3,-3.5
Cc1nn(C)cc1/C=N/NC(=S)Nc1ccc(Cl)cc1Cl,-0.9%,4.6%,-6.1%,-3.3%,12.3*,+
CCNc1ncc2nc(-c3ccccc3)c(=O)n(Cc3cccs3)c2n1,.,.,0.5%,.,.,.
COc1ccc(C(=O)NCC(=O)N/N=C/c2cccc(OC(=O)c3ccco3)c2)cc1OC,2.9%,-12.2%,1.5%,0.1%,32.7*,43.4
SMILES,RE007 growth inh,LmPK inhibitor,Giardia FBPA inh,Tb PYK inh,Cycloheximide cs,Shiga inhibitor
COc1ccc(Cl)cc1-c1n[nH]c(=S)n1C1CCCCC1,11.2%,7.08µM*,8.8%,?,-3.5,-22.1
CCc1ccc2oc(-c3cccc(NC(=O)c4cc5ccccc5o4)c3)nc2c1,.,.,.,-7.5%,.,.
O=C(Nc1nnc(-c2ccc(Cl)cc2)o1)c1cccc(N2C(=O)CCC2=O)c1,-10.2%,-4.9%,27.5%,-3.5%,1.4,7.3
COc1ccc(NC(=O)N2CCCC(c3ccccc3)C2)cc1 (configuration not stated),21.4%,2.5%,-26.3%,-3.2%,17.0*,46.9
COc1ccc(CNC(=O)CN=C2NC(=O)C(c3ccccc3)(c3ccccc3)N2)cc1,0.4%,-1.2%,5.3%,1.8%,11.5,31.3*
Cc1nc2cnc(N(C)C)nc2n(-c2ccccc2)c1=O,.,.,7.2%,.,.,.
Cc1nn(C)c(C)c1CCNC(=O)Nc1cccc(Cl)c1C,.,.,.,-10.7%,.,.
Cc1ccc(Sc2ncccc2O)cc1,-7.8%,.,.,0.1%,.,.
CN1CCN(C(=O)CSc2nc3ccc(NC(=O)c4ccccc4F)cc3s2)CC1,6.4%,-0.7%,0.5%,-2.0%,14.3*,24.1
COc1c(C)cc(S(=O)(=O)NCc2ccco2)c(C)c1C,4.4%,3.5%,3.9%,-5.1%,14.7*,21.0
Cc1ccc(C(C)(C)c2ccc(C)cc2)cc1,.,.,.,0.6%,.,.
O=C(CSc1nnc(-c2ccc(OC(F)F)cc2)o1)N1CCOCC1,12.7%,-3.8%,1.2%,3.9%,21.4*,82.4*
